PLAP activator: PLAP enzyme activators, biochemical, luminescence, HTS. Alkaline phosphatase, placental type (Homo sapiens), P05187. purified PLAP enzyme, luminescent substrate read-out; hits give high values. activation fold at 20 µM. hit rate 1.2% among 96,000. AID 696, 2007; in the data active means activation fold above about 2
D1 mod: D1 CRE-luciferase signal change, two-sided – cell-based, HEK293 D1, dopamine EC30, D1 allosteric modulator project, primary screen | hit rate 5.9% among 58,000 | dopamine EC30 potentiation; actives deviate in either direction | AID 641, 2007 | B-score at 10 µM;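 active means luminescence count or its row- and column-corrected plate score outside the 99.7% band of the plate's sample wells, on either side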
Target sequence (P21728 whole entry, looked up): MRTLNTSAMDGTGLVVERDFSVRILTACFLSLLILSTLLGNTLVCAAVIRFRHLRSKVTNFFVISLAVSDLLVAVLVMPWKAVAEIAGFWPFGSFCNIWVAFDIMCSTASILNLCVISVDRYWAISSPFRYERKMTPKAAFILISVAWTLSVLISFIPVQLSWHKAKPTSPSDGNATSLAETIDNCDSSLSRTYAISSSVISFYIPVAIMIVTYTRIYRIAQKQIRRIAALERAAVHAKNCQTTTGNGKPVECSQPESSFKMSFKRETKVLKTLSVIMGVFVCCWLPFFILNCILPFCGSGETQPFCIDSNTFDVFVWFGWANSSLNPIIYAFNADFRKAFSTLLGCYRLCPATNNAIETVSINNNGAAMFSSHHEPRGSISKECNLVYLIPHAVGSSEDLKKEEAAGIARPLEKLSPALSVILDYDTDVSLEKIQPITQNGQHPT
PostGolgi ctrl: growth inhibition of yeast control strain, primary screen, counter-screen for post-Golgi transport modulator project | efflux-deficient yeast background strain, growth absorbance A615, 16 h | inhibition, % at 10 µM | hit rate 5% among 98,000 | AID 738, 2007
hDAT+cocaine: changed hDAT dopamine uptake under cocaine IC80, either direction, primary screen, cocaine antagonist project, cell-based, LLC-PK1 hDAT, [14C]-dopamine uptake, MLSMR | Sodium-dependent dopamine transporter (Homo sapiens), Q01959 | LLC-PK1 hDAT cells, [14C]-dopamine uptake with cocaine IC80; actives deviate in either direction | B-score at 10 µM | hit rate 1.3% among 110,000 | AID 449768, 2010;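 active means Z score or B-score, a plate-position-corrected score, falls beyond the plate's 99.7% confidence bounds, in either direction; inactive means both scores lie inside the 99.7% bounds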
PostGolgi yeast: phenotypic screen on post-Golgi transport, primary screen; post-Golgi transport phenotypic cell assay; inhibition, % at 10 µM; hit rate 0.9% among 98,000; AID 739, 2007;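 further: yeast cells grown in 1536-well plates; yeast grown about 18 h at 30C before absorbance read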
Cav32 inh: Cav3.2 calcium influx blockers – cell-based, Fluo-4 calcium fluorescence, FDSS, MLSMR library, primary screen. hit rate 4% among 100,000. AID 449739, 2010. B-score at 10 µM. Cav3.2-expressing cells; hits give low values. Voltage-dependent T-type calcium channel subunit alpha-1H (Homo sapiens), O95180;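 active means single-dose well whose peak fluorescence ratio is a statistical outlier from its plate by either plate-standardised score or position-corrected B-score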
Of the large screens only hits and unclear results are named; the others gave an inactive call. This is a sample that favours compounds with a hit; in the whole collection about 12% have one here. Unless noted, no stated cut-off is given here; in the data, active means inhibition above about 30%; inactive means the rest.

CCn1c(SCC(=O)N/N=C/c2ccc(OC)c(OC)c2)nc2ccccc21	hDAT+cocaine 4.19 (no result: D1 mod)
CCOC(=O)c1c(N)sc(C(=O)Nc2ccc3c(c2)OCO3)c1C	D1 mod -4.4
CCC(C)Nc1c2c(nc3c(-c4ccccc4)c(C)nn13)CCC2 (stereo not drawn)	PostGolgi ctrl 39 (no result: D1 mod)
O=C(O)CCCC(=O)Nc1ccc(C(=O)NCc2cccnc2)cc1	PostGolgi ctrl 36 (no result: hDAT+cocaine)
CC(=O)O[C@H]1CC[C@]2(C)[C@H]3CC=C4[C@@H]5[C@@H](C)[C@H](C)CC[C@]5(C(=O)O)CC[C@@]4(C)[C@]3(C)CC[C@H]2C1(C)C	none (no result: PLAP activator, D1 mod, PostGolgi ctrl, PostGolgi yeast)
Cc1cccc(-n2c(SCc3cc(=O)n4ccsc4n3)nc3ccccc32)c1	PostGolgi ctrl 33 (no result: PLAP activator, hDAT+cocaine, Cav32 inh)
CC(C)(C)n1nnnc1C(c1cccs1)N(Cc1ccccc1)Cc1cccnc1 (stereo not drawn)	Cav32 inh -4.6
Cc1cc(C)cc(OCC(=O)N2N=C(C(F)(F)F)CC2(O)C(C)(C)C)c1 (stereo not drawn)	Cav32 inh -4.3 (no result: PLAP activator, D1 mod, PostGolgi ctrl, PostGolgi yeast)
c1ccc(-c2n[nH]c(-c3ccccn3)n2)nc1	PLAP activator 2.8
COc1ccc(OC)c(C2C(C(N)=O)=C(C)Nc3nc(CCCO)nn32)c1 (stereo not drawn)	none
Cc1ccc2c(CC(=O)OC(C)C(=O)NCc3ccc4c(c3)OCO4)coc2c1 (stereo not drawn)	Cav32 inh -5.1
O=C(CC1Oc2ccc(Cl)cc2NC1=O)NC1CCCCCC1 (stereo not drawn)	none
CC(C)c1nc2oc3c(NCc4cccnc4)ncnc3c2c2c1CCC2	none (no result: D1 mod)
O=C(CSc1ncn[nH]1)Nc1ccc(S(=O)(=O)N2CCCC2)cc1	none (no result: D1 mod)
Cc1ccc(/C(O)=C2\C(=O)C(=O)N(c3cc(C)on3)C2c2cccc(Cl)c2)cc1 (stereo not drawn)	Cav32 inh -3.1
CC(C)Cn1c(Cc2ccccc2)n[nH]c1=S	none (no result: D1 mod)
Cc1ccc(-c2nc(CSCC(=O)NCCCN3CCOCC3)c(C)o2)cc1	none
Cc1ccc(-n2c(Cc3cccn3C)nnc2SCC(=O)N2CCc3ccccc32)cc1	PostGolgi ctrl 45, Cav32 inh -3.3
CSc1ccc(/C=N/NC(=O)c2cccc(O)c2)cc1	none (no result: D1 mod)
CCO[C@@H]1OC(C(=O)N2CCOCC2)=C[C@H](c2coc3ccccc3c2=O)[C@H]1CCCO	none (no result: PLAP activator, D1 mod, PostGolgi ctrl, PostGolgi yeast)
Cc1cc(-c2cc(C(=O)Nc3ccccc3)on2)nc(NC2CCCC2)n1	none (no result: PLAP activator, D1 mod, PostGolgi ctrl, PostGolgi yeast)
CCOC(=O)N1CCC(n2c(SCC(=O)OCc3ccccc3)nc3ccsc3c2=O)CC1	Cav32 inh -4 (no result: D1 mod)
COc1ccc(OC)c(S(=O)(=O)n2ccnc2C)c1	none (no result: D1 mod)
CC1CCN(S(=O)(=O)c2ccc3c(c2)CCN3C(=O)CCC(=O)O)CC1	none
Cc1ccccc1-c1nc(CS(=O)(=O)CC(=O)N(C)C2CCCCC2)c(C)o1	Cav32 inh -7.3
CC1=CC(C)C2(CO)COC(c3ccccc3O)C1C2C (stereo not drawn)	none (no result: D1 mod)
Cn1c(SCC(=O)NCCNC(=O)CSc2nnc(C(F)(F)F)n2C)nnc1C(F)(F)F	none (no result: D1 mod)
CS(=O)(=O)N(CC(=O)N/N=C/c1cc2c(cc1Br)OCO2)c1ccccc1Br	none (no result: D1 mod, hDAT+cocaine, Cav32 inh)
CCCc1ccc(-c2c(C)sc(N)c2C#N)cc1	PostGolgi ctrl 43 (no result: D1 mod)
Cn1c(=O)oc2cc(S(=O)(=O)N3CCOCC3)ccc21	none
CCCN(CCC)S(=O)(=O)c1ccc(C(=O)N2CCCc3ccccc32)cc1	none (no result: D1 mod)
CCCCn1c(SCC(=O)N2CCCc3ccccc32)nc2c1c(=O)n(C)c(=O)n2C	none
O=C(/C=C/c1ccc(F)cc1)NCCC1=CCCCC1	Cav32 inh -6.2 (no result: D1 mod)
COc1ccc(CN2C(=O)c3ccccc3C(/C=N\OCc3ccc(F)cc3)C2=O)cc1 (stereo not drawn)	Cav32 inh -3.7 (no result: D1 mod)
Brc1ccc2[nH]c3c(N4CCc5ccccc5C4)ncnc3c2c1	PostGolgi ctrl 76, PostGolgi yeast 42 (no result: D1 mod)
O=C(NCCCn1ccnc1)C1c2ccccc2Oc2ccccc21	D1 mod -2.5
C=CCOC(=O)/C(=C\c1cccc2ccccc12)NC(=O)c1ccccc1	Cav32 inh -5.2 (no result: D1 mod)
Cn1c(CC(=O)Nc2ccc(Cl)c(Cl)c2)nnc1SCC(=O)N1CCN(c2ccccc2)CC1	PostGolgi ctrl 36 (no result: D1 mod)
N#CCCn1c(C2CCCCC2)nc2ccccc21	none (no result: D1 mod)
CC(Oc1ccc(C(=O)NC2CCCCC2)cc1)C(=O)O (stereo not drawn)	none
COc1ccc(CCNc2cc(-c3ccccc3)nc3ncnn23)cc1	none (no result: D1 mod, hDAT+cocaine, Cav32 inh)
CC(C)C(OC(=O)c1cc2occc2n1C)C(=O)NCc1ccc2c(c1)OCO2 (stereo not drawn)	PostGolgi ctrl 48
O=C(Nc1ccccc1N1CCCCC1)c1cccs1	PostGolgi ctrl 51
CC(NC(=O)Cc1cccs1)c1ccncc1 (stereo not drawn)	none
COc1ccccc1N/C(=N/S(=O)(=O)c1ccc(C)cc1)c1ccc(Cl)cc1	Cav32 inh -3.8 (no result: D1 mod)
O=C(CCN1C(=O)c2ccccc2C1=O)N1CCN(Cc2ccc(Cl)cc2Cl)CC1	Cav32 inh -6
COCCN1C(=O)C(=O)/C(=C(/O)c2ccc(S(=O)(=O)N3CCOCC3)cc2)C1c1ccc(C(C)C)cc1 (stereo not drawn)	none (no result: D1 mod)
CC(C)C(=O)c1cc2c(cc1NC(=O)c1ccccc1)OCCO2	none (no result: D1 mod)
O=S(=O)(Nc1cccc2ccccc12)N1CCCC1	none
COc1ccc(C[C@H]2CN3C(=NC[C@@H]3C(C)C)N2CCNC(=O)c2ccc(C)c(Br)c2)cc1	hDAT+cocaine -3.2 (no result: PLAP activator, D1 mod, PostGolgi ctrl, PostGolgi yeast)
C=CCc1ccccc1OCC(O)CN(CC)CC (stereo not drawn)	none (no result: D1 mod)
Cc1cc(C)c2c(CC(=O)Nc3nccs3)coc2c1	none (no result: Cav32 inh)
O=C(NNC(=S)NC(=O)c1ccccc1[N+](=O)[O-])c1ccccc1[N+](=O)[O-]	PLAP activator 2.5 (no result: D1 mod)
Cn1cccc1/C=N/n1c(-c2ccc(C(C)(C)C)cc2)n[nH]c1=S	PostGolgi ctrl 37 (no result: D1 mod)
CC(C)(C)n1nnnc1C(c1ccc(F)cc1)N(Cc1ccc(F)cc1)Cc1ccco1 (stereo not drawn)	Cav32 inh -6.3 (no result: D1 mod)
O=C(O)CSCC(=O)NCc1ccccc1	none
Clc1cccc(N2CCN(Cc3nc(-c4ccccc4)no3)CC2)c1	PostGolgi ctrl 35
CN(C(=O)CSc1nnc(Nc2ccccc2)s1)c1c(N)n(Cc2ccccc2)c(=O)[nH]c1=O	PLAP activator 2.1 (no result: D1 mod, Cav32 inh)

From PubChem BioAssay
